This excerpt belongs to a sample that is enriched for hits.
CHX counter = counter-screen hit for Shiga toxin inhibitors, cycloheximide; actives 12% (n = 300,000); max response, %; cell reporter, cycloheximide protein synthesis inhibition counterscreen; in the data active means max response mostly above about 13%, no sharp cut-off; inactive means mostly below about 14%; further: read at 38.3 µM for the half of the compounds with a filed dose; 0% is about no effect
Shiga inhibitor = blocks Shiga toxin action in Vero cells. AID 2315. Vero cells, Shiga toxin protein synthesis inhibition reporter. actives 9.2% (n = 290,000). inhibition, % at 38.7 µM; in the data active means inhibition mostly above about 28%, no sharp cut-off; inactive means mostly below about 43%; further: 0% is about no effect
Sm TGR block = S. mansoni TGR enzyme inhibition. Potency, µM (doses to about 114 µM), for inactives: top-dose activity change, negative = inhibition, hits mostly inhibitors. purified TGR, DTNB reduction, TNB absorbance 405 nm. AID 485364. actives 3% (n = 360,000). Q962Y6; further: potency means the concentration at half of the fitted maximal effect; on the % scale 0 is the no-effect control and ±100 the full control effect; nearly all actives have a fitted effect of over 60% in size
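Kinetic colorimetric format: TGR-catalysed, NADPH-driven DTNB reduction monitored via TNB absorbance. Enzyme dispensed at 20 nM; compound exposure 15 min at room temperature before reaction start.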
TbPYK inhibitor = T. brucei pyruvate kinase inhibition; Q57TT1; TbPYK enzyme, Kinase-Glo Plus ATP luminescence, 45 min; Potency, µM (series often up to 76.8 µM), inactives show at the highest dose activity, negative = inhibition, hits mostly inhibitors; actives 0.12% (n = 410,000); further: potency means the concentration at half of the fitted maximal effect; on the % scale 0 is the no-effect control and ±100 the full control effect; nearly all actives have a fitted effect of over 50% in size
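Quantitative HTS: titrated library compounds versus trypanosomal pyruvate kinase in TEA buffer (pH 7.2) containing KCl, MgCl2, BSA and Tween-20. Reactions were initiated with ADP, 130 uM final. Kinase-Glo Plus luminescence was read after 45 min at RT.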
Giardia FBPA inh = Giardia lamblia aldolase inhibition | A8B2U2 | purified Giardia FBPA | Potency, µM (top dose mostly 59.6 µM), inactives show top-dose activity, negative = inhibition, most hits filed as inhibitors | actives 0.71% (n = 290,000); further: potency means the concentration at half of the fitted maximal effect; on the % scale 0 is the no-effect control and ±100 the full control effect; nearly all actives have a fitted effect of over 55% in size
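Giardia FBPA (40 nM reagent) was preincubated 10 min at RT with compound (up to 57.5 uM final), then substrate plus GAPDH/TPI/NAD/arsenate coupling system with diaphorase/resazurin was added; resorufin fluorescence (525/598 nm) was read after 20 min.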
LmPK inh = LmPK (Leishmania mexicana) enzyme inhibition; actives 0.37% (n = 290,000); Q27686; AID 1721; purified LmPK, Kinase-Glo ATP luminescence, 1 h; Potency, µM (titrated, usually from 57.5 µM), for the others: at the top dose activity change, negative = inhibition, hits mostly inhibitors; further: potency means the concentration at half of the fitted maximal effect; on the % scale 0 is the no-effect control and ±100 the full control effect
Target sequence (Q27686 whole entry, looked up): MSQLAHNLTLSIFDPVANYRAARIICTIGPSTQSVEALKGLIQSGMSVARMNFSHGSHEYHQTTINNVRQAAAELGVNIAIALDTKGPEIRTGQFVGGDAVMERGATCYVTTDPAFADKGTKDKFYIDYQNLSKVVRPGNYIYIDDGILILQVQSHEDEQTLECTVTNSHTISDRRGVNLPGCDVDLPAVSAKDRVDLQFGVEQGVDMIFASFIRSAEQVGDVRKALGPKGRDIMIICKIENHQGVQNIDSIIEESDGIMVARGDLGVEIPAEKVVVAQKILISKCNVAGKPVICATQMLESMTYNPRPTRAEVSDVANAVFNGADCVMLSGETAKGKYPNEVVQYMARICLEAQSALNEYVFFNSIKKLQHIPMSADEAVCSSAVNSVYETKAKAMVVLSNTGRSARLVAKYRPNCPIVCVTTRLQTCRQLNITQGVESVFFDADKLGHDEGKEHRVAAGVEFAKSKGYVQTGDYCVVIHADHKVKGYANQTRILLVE
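qHTS format; LmPK 0.1 nM; substrates PEP 0.5 mM and ADP 0.1 mM. One-hour room-temperature incubation, then coupled luciferase luminescence; 0.5 nM enzyme wells mark activation.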
Starred values were filed as active, the others as inactive; ? = inconclusive; . = no result given; [ ] = remark or other dose. Unless noted, the call rests on the fitted dose curve; in most records, active means well fitted curve in the direction sought with a large enough effect; inconclusive means small, poorly fitted or top-dose-only effect, or another doubt; inactive means no such curve, though single readings can be large; an effect the other way counts as inactive or inconclusive.

SMILES | CHX counter | Shiga inhibitor | Sm TGR block | TbPYK inhibitor | Giardia FBPA inh | LmPK inh
CCn1c2ccc(F)cc2c2nnc(SCCN3CCCCC3)nc21 | 1 | -3 | -2% | -14% | 9% | -3%
COc1ccc2c(c1)c1c(c(=O)n(-c3ccccc3C)c(=O)n1Cc1c(F)cccc1Cl)n2C | . | . | 19% | -12% | . | .
CCCOC(=O)c1cccc(NC(=O)c2cccnc2)c1 | -2 | -10 | 12%[11.4 µM] | -7% | 0% | 12%
CN1CCCCC1c1ccc(-c2cccnc2)nc1 (stereo not drawn) | 16* | -9 | -14% | 2% | ? | -4%
COc1ccc(NC(=O)C(C)n2nc(-c3ccc(C)c(C)c3)ccc2=O)cc1OC (stereo not drawn) | . | . | -14% | -4% | . | .
COc1cc(/C=C(\C#N)C(=O)Nc2cccc(C(=O)O)c2)ccc1OCc1ccc(C)cc1 | 26* | 74* | -2% | 2% | -13% | 5%
CCc1cccc(C)c1NC(=O)c1cc(C)nc2c1c(C)nn2-c1cccc(Cl)c1C | . | . | 3% | 4% | . | .
CC(C)(C)c1ccc(C(=O)N/C(N)=N/c2nc3ccccc3o2)cc1 | -3 | -5 | 5% | -16% | 8% | 1%
Cc1ccc(S(=O)(=O)N2CCOCC2)cc1NC(=O)COC(=O)CCC(=O)c1ccc(F)cc1 | . | . | -32% | 1% | . | .
C/C(CC(=O)Nc1ccc(C)c(Cl)c1)=N\NC(=O)c1ccncc1 | 13 | 17 | ? | -19% | ? | 5%
C/C(=N\Nc1ccc(Cl)c(C(=O)O)c1)c1ccc(Br)s1 | 59* | 153* | 50µM* | -12% | -18% | 5%
Cc1ccc(SCC(=O)Nc2cccc(-c3nnc(-c4ccco4)o3)c2)cc1 | 21* | 56* | -10% | -4% | -1% | 1%
Cc1ccc(N/N=C2\CS(=O)(=O)N(C)c3ccsc32)cc1 | 51* | 66* | -25% | -2% | 11% | 2%
Cn1cccc1-c1nc2ccc(NC(=O)c3ccccc3)cc2[nH]1 | 20* | 36* | -24% | 4% | -10% | 0%
Cc1c(NC(=O)Nc2ccc3c(c2)OCO3)cccc1[N+](=O)[O-] | 42* | 77* | 2% | -4% | . | -15%
Cc1c(CC(=O)O)c(=O)oc2cc(OCc3ccc(Br)cc3)ccc12 | 16* | 27 | 0% | -2% | 9% | 0%
CC(C)CCOc1ccc(C(=O)CCNC(C)C(=O)O)cc1 (stereo not drawn) | 6 | -3 | 1µM* | . | -5% | 6%
CCOc1ccc(C2C(C#N)=C(N)N3C(=C2C#N)Sc2ccccc23)cc1 (stereo not drawn) | 26* | 65* | -14% | -34% | -7% | 5%
COc1cccc(NC(=O)n2ncc3c(C)cccc32)c1 | 32* | 54* | 6% | -22% | -4% | -27%
CCOC(=O)c1cc2c(=O)n3ccccc3nc2n(Cc2ccco2)c1=NC(=O)c1ccccc1Br | . | . | 1.6µM* | -7% | . | .
O=C(NCc1ccccc1)c1cc(-n2cnnc2)ccc1Cl | -2 | -35 | 2% | 1% | -6% | -2%
O=C(Cc1ccccc1)Nc1ccc2c(c1)OC1(CCCC1)O2 | . | . | -8% | -1% | . | .
CCc1ccccc1NC(=O)CN1C(=O)C2CCCN2c2ccc(S(=O)(=O)N(CC)CC)cc21 (stereo not drawn) | . | . | -21% | -6% | . | .
Cc1ccccc1Cc1n[nH]c(=S)n1N | -4 | -8 | 13% | ? | -27% | 7%
Cc1cccc(OCCCC(=O)NNC(=O)CCN2CCN(c3ccccc3)CC2)c1 | . | . | -4% | 1% | . | .
SMILES | CHX counter | Shiga inhibitor | Sm TGR block | TbPYK inhibitor | Giardia FBPA inh | LmPK inh
COc1cccc(-c2cccc(NC(=O)C3CCN(Cc4nccs4)CC3)c2)c1 | 1 | -2 | -11% | 1% | . | -6%
O=C(Nc1ccc(Cl)cc1)NC1CCCCC1 | 38* | 100 | 5% | -2% | 1% | 5%
Cc1cc(C(=O)COC(=O)c2ccc(Br)o2)c(C)n1Cc1ccco1 | 52* | 97* | -34% | . | -5% | 2%
CSC1=NC(C)(C)C=C(/C=C/c2ccc(Cl)cc2Cl)N1 | 15 | 33 | 20µM* | -6% | -23% | 0%
COc1ccc(OC)c(CN(CCN2CCOCC2)C(=O)Nc2cccc(Cl)c2)c1 | -5 | -8 | -10% | -6% | -1% | 2%
CCNC(=O)NCCCOc1cccc(CN2CCCCC2)c1 | . | . | . | -4% | . | .
Cc1cc(-c2ccc(C)c(S(=O)(=O)Nc3ccccc3C(F)(F)F)c2)on1 | . | . | -7% | 6% | . | .
COc1ncc2nc(-c3ccc(F)cc3)c(=O)n(C[C@H]3CCCO3)c2n1 | . | . | . | 2% | -13% | .
CC(C)CCOCC(=O)Nc1cccc(C(=O)O)c1 | 105* | 120* | 5% | 2% | 15% | -1%
Cc1ccc(S(=O)(=O)N2CCN(Cc3ccccc3)CC2)s1 | . | . | -15% | 2% | . | .
Cc1nnc2n(C3CCCCC3)c(=O)c3c4c(sc3n12)COC(C)(C)C4 | 2 | -6 | 40µM* | 4% | 6% | -1%
O=C1NC(=O)/C(=C/c2cccc3ccccc23)S1 | 17* | 16 | -4% | -3% | -26% | -8%
Cc1ccc(CNc2nc(-c3ccco3)nn2C(=O)c2ccccc2[N+](=O)[O-])cc1 | . | . | -8% | -9% | . | .
Cc1cc(NS(=O)(=O)c2ccc(NC(=O)/C=C/c3ccco3)cc2)nc(C)n1 | -3 | 14 | 4µM* | -16% | 23% | 15%
COC(=O)c1ccc(CNC(=O)c2cc(COc3cncc(Cl)c3)on2)cc1 | 17 | -10 | -17% | 10% | . | -13%
CSc1nc2ccc(NC(=O)CSc3nnc(N)s3)cc2s1 | 33* | 49 | -6% | 5% | -19% | 0%
CC(C)(C)c1ccc(NC(=O)CSc2nnc3scc(-c4ccccc4)n23)cc1 | . | . | 3% | 2% | . | .
COc1ccccc1OCc1ccc(C(=O)Nc2ccccc2F)cc1 | 6.7* | 47* | 1% | -7% | 0% | -6%
Nc1nc(NCc2ccco2)nc(Nc2ccc(F)cc2)c1[N+](=O)[O-] | -1 | 26 | -14% | -7% | 6% | 1%
CC1Cc2cc(/C=C3/SC(=S)N(C)C3=O)ccc2O1 (stereo not drawn) | 25 | 25 | 21% | -12% | 0% | -5%
O=C(c1cc2ccccc2oc1=O)N(Cc1cccs1)C1CCS(=O)(=O)C1 (stereo not drawn) | 47* | 144* | -6% | -3% | 4% | -15%
O=C(N/N=C/c1ccccc1F)c1cccc(NC(=O)c2ccccc2Cl)c1 | 26* | 56* | -4% | -4% | 8% | 6%
COc1ccc(C(C(=O)NC(C)(C)C)N(CCc2ccccc2)C(=O)CCC(=O)Nc2cc(C)on2)cc1 (stereo not drawn) | 22* | 31* | -8% | 3% | 0% | 3%

Screening results deposited in PubChem by National Center for Advancing Translational Sciences (NCATS).
